Source: PubChem BioAssay (NCATS)
Records with an inconclusive call do not appear. Activity calls are given as the source filed them. The call rests on the fitted dose curve; in most records, active means well fitted cell-killing curve with a large enough effect; inconclusive means small, poorly fitted or top-dose-only effect, or effect the other way; inactive means no such curve, though single readings can be large or run the other way.

Assay: Quantitative High-Throughput drug screen in 47 multiple myeloma cell lines against the NCATS MIPE library collection: UTMC2_PLB cell viability assay (AID 1919868); further: nearly all actives have a fitted effect of over 55% in size
Settings: CellTiter-Glo ATP luminescence, 48 h; viability (% of DMSO control): at 45.8 µM (top of the series)
Text: PI: Beverly A. Mock Ph.D.
Laboratory of Cancer Biology and Genetics,
Center for Cancer Research, National Cancer Institute,
National Institute of Health, Bethesda, Maryland
Drug resistance and disease progression are common in multiple myeloma (MM) patients, underscoring the need for new therapeutic combinations. […] We hypothesized that effective combinations would reduce MYC expression and enhance p16 activity. […] These preclinical data identify potentially useful drug combinations for evaluation in drug-resistant MM and reveal potential mechanisms of combined drug sensitivity.
Described herein is the primary MIPE qHTS used to cherrypick compounds. Validated compounds were then further tested for potential synergistic activiy.
[1] Peat TJ, Gaikwad SM, Dubois W, Gyabaah-Kessie N, Zhang S, Gorjifard S, Phyo Z, Andres M, Hughitt VK, Simpson RM, Miller MA, Girvin AT, Taylor A, Williams D, D'Antonio N, Zhang Y, Rajagopalan A, Flietner E, Wilson K, Zhang X, Shinn P, Klumpp-Thomas C, McKnight C, Itkin Z, Chen L, Kazandijian D, Zhang J, Michalowski AM, Simmons JK, Keats J, Thomas CJ, Mock BA. Drug combinations identified by high-throughput screening promote cell cycle transition and upregulate Smad pathways in myeloma. Cancer Lett. 2023 Aug 1;568:216284. doi: 10.1016/j.canlet.2023.216284. Epub 2023 Jun 24. PMID: 37356470; PMCID: PMC10408729.
SEQUENCE No. (e.g., 1, 2, 3, etc.); […] (e.g., Cells, Incubation, Reagent, etc.); VALUE and DESCRIPTION.
1; Cells; 5 uL; white, solid bottom 1536-well Greiner assay plate.
2; Compounds; 23 nL; Kalypsis pin tool (Wako USA) equipped with a 1536-well pin head to transfer to the assay plates.
3; Incubation; 48 hours; 37C incubation.
4; Reagent;5uL; CellTiter Glo (Promega).
5; Detector; 425V; Luminescence; Viewlux PerkinElmer.
NOTES (numbers refer to Sequence numbers above)
1. The cell-based screening methods employed in this study were like those previously published. Briefly, the corresponding myeloma cell lines were screened in 1,536-well plates with 500 cells, 5-uL per well for inhibition of cell viability (assessed by measuring ATP levels with CellTiterGlo).
2. NCATS MIPE 4.0 library of approved and investigational drugs were added using the Kalypsis pin tool. Wells treated with DMSO only for 100% viability and media only for 0% viability were used as controls.
3. The assay plates were covered and incubated for 48 hours in a 37C, 5% CO2 incubator with controlled humidity.
4. After 48 hours, CellTilter-GloTM luminescent substrate mix (Promega) reagent was added to the assay plate and plates we incubated for 5 min at room temperature.
5. Signal was measured as median relative luminescence units on a ViewLux (PerkinElmer) multiplate reader.
[1] Heske CM, Davis MI, Baumgart JT, Wilson K, Gormally MV, Chen L, Zhang X, Ceribelli M, Duveau DY, Guha R, Ferrer M, Arnaldez FI, Ji J, Tran HL, Zhang Y, Mendoza A, Helman LJ, Thomas CJ. Matrix Screen Identifies Synergistic Combination of PARP Inhibitors and Nicotinamide Phosphoribosyltransferase (NAMPT) Inhibitors in Ewing Sarcoma. Clin Cancer Res. 2017 Dec 1;23(23):7301-7311. doi: 10.1158/1078-0432.CCR-17-1121. Epub 2017 Sep 12. PMID: 28899971; PMCID: PMC6636827.
Potency means the concentration at half of the fitted maximal effect.

| Compound | Potency | viability (% of DMSO control) |
| --- | --- | --- |
| C[N+]1(C)[C@@H]2CC(OC(=O)[C@H](CO)c3ccccc3)C[C@H]1[C@H]1O[C@@H]12 (stereo not given in full) | inactive | – |
| CNC1CCC(N(Cc2cccc(-c3ccncc3)c2)C(=O)c2sc3c(F)ccc(F)c3c2Cl)CC1 (stereo not given) | 20.9 µM (active) | – |
| CN(C)c1cc(NC(=O)CNC(C)(C)C)c(O)c2c1C[C@@H]1C[C@H]3[C@H](N(C)C)C(=O)C(C(N)=O)=C(O)[C@@]3(O)C(=O)C1=C2O | 13.2 µM (active) | – |
| O=C(O)[C@H]1O[C@H](Oc2cc3oc(-c4ccccc4)cc(=O)c3c(O)c2O)[C@H](O)[C@@H](O)[C@H]1O | inactive | – |
| CO[C@H]1C=CC=C(C)C(=O)NC2=CC(=O)C(NCCN(C)C)=C(C[C@@H](C)C[C@H](OC)[C@@H](O)[C@@H](C)C=C(C)[C@@H]1OC(N)=O)C2=O | 0.0662 µM (active) | – |
| COc1cc(Nc2ncc(F)c(Nc3ccc4c(n3)NC(=O)C(C)(C)O4)n2)cc(OC)c1OC | 0.59 µM (active) | – |
| NS(=O)(=O)c1cccc2c1C(=O)c1cccc(O)c1C2=O | 0.372 µM (active) | – |
| CCc1ccc(OCc2ccccc2C(=O)Nc2ccc3nc(C)cc(N)c3c2)cc1 | 3.32 µM (active) | – |
| CCC(=O)O[C@]1(C(=O)CO)CC[C@H]2[C@@H]3CCC4=CC(=O)CC[C@]4(C)[C@@H]3CC[C@@]21C | inactive | – |
| COc1cc(N2CCC(N3CCN(C)CC3)CC2)ccc1Nc1ncc(Cl)c(Nc2ccccc2S(=O)(=O)C(C)C)n1 | inactive | – |
| COc1cccc2c1CCCC2CCCN1CCN(C2CCCCC2)CC1 (stereo not given) | 16.6 µM (active) | – |
| CC=CC(=O)N(CC)c1ccccc1C | inactive | – |
| CC1(C)O[C@H]2C[C@@H]3[C@H]4CCC5=CC(=O)C=C[C@]5(C)[C@@]4(F)[C@@H](O)C[C@]3(C)[C@]2(C(=O)CO)O1 | inactive | – |
| CC(C)OC(=O)CCCC=CC[C@@H]1[C@H](C=C[C@@H](O)COc2cccc(C(F)(F)F)c2)[C@H](O)C[C@@H]1O | 16.6 µM (active) | – |
| C[C@]12CC[C@@H]3c4ccc(O)cc4C[C@@H](CCCCCCCCCS(=O)CCCC(F)(F)C(F)(F)F)[C@H]3[C@H]1CC[C@H]2O (stereo not given in full) | inactive | – |
| NC(CO)(CO)CCc1ccc(Sc2cccc(OCc3ccccc3)c2)cc1Cl | 16.6 µM (active) | – |
| O=C(NC1CCOCC1)c1ccc(-c2cc(-c3cn[nH]c3-c3ccccn3)ccn2)cc1 | inactive | – |
| Cc1c(O)cccc1C(=O)N[C@@H](CSc1ccccc1)[C@H](O)CN1C[C@H]2CCCC[C@@H]2C[C@@H]1C(=O)NC(C)(C)C | 23.5 µM (active) | – |
| COC1CCC(N(C(=O)C2CCC(C)CC2)c2cc(C3=CCCCC3)sc2C(=O)O)CC1 (stereo not given) | – | 89.9% (active) |
| COc1ccc(C2Sc3ccccc3N(CCN(C)C)C(=O)C2OC(C)=O)cc1 (stereo not given) | 16.6 µM (active) | – |

| Compound | Potency | viability (% of DMSO control) |
| --- | --- | --- |
| CC(=O)Oc1cc2c(s1)CCN(C(C(=O)C1CC1)c1ccccc1F)C2 (stereo not given) | 2.96 µM (active) | – |
| COc1cc(NC(=O)c2ccc(-c3ccc(Cl)cc3)o2)cc(OC)c1 | 10.5 µM (active) | – |
| CO[C@@H](C(=O)N1Cc2[nH]nc(NC(=O)c3ccc(N4CCN(C)CC4)cc3)c2C1)c1ccccc1 | 0.0332 µM (active) | – |
| CN(C)Cc1cccc(N=C(c2ccccc2)c2c(O)[nH]c3cc(C(=O)N(C)C)ccc23)c1 | 16.6 µM (active) | – |
| O=C(O)c1ccccc1C(=O)Nc1ccc(-c2ccccc2)cc1 | inactive | – |
| O=c1cc(N2CCOCC2)oc2c(-c3cccc4c3sc3ccccc34)cccc12 | 5.9 µM (active) | – |
| CS(=O)(=O)N(Cc1ccco1)CC(O)Cn1c2ccccc2c2ccccc21 (stereo not given) | inactive | – |
| Cc1nnc(C(C)C)n1C1C[C@H]2CC[C@@H](C1)N2CC[C@H](NC(=O)C1CCC(F)(F)CC1)c1ccccc1 (stereo not given in full) | inactive | – |
| O=C(CCCCCCC(=O)Nc1ccccc1)NO | 0.662 µM (active) | – |
| O=C1c2ccccc2-[n+]2ccc3c([nH]c4ccccc43)c21 | 1.32 µM (active) | – |
| O=C(NCc1ccccc1)c1csc(Nc2ccncn2)n1 | 16.6 µM (active) | – |
| O=c1c(-c2ccc(O)cc2)coc2cc(OC3O[C@H](CO)[C@H](O)[C@H](O)[C@H]3O)cc(O)c12 (stereo not given in full) | 5.9 µM (active) | – |
| COc1cc2ncnc(-n3nc(-c4ccccn4)nc3N)c2cc1OC | 3.32 µM (active) | – |
| C=C1C(=O)[C@@]23C(CC[C@@H]1[C@H]2O)[C@@]12CO[C@]3(O)[C@@H](O)[C@@H]1C(C)(C)CC[C@@H]2O (stereo not given in full) | 8.33 µM (active) | – |
| O=C(O)C=Cc1ccc(O)c(O)c1 | inactive | – |
| O=C1NC(=O)C(=Cc2ccc3c(c2)OC(F)(F)O3)S1 | 23.5 µM (active) | – |
| C[C@@H]1CCN(C(=O)CC#N)C[C@H]1N(C)c1ncnc2[nH]ccc12 | inactive | – |
| CC(=O)O[C@]1(C(C)=O)CC[C@@H]2[C@@H]3C[C@H](C)C4=CC(=O)CC[C@]4(C)[C@H]3CC[C@@]21C | inactive | – |
| Cc1cnc(C(=O)O)c[n+]1[O-] | inactive | – |
| Cc1ccc([C@@H]2O[C@H](CO)[C@@H](O)[C@H](O)[C@@H]2O)cc1Cc1ccc(-c2ccc(F)cc2)s1 | inactive | – |
